# Source: PubChem BioAssay (NCI)
# Compounds without any hit were thinned out: in the full panel of roughly 83,000, 20% have a hit.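 Negative percent growth values reflect cell death: -40 means 40% of the cells present at the start died, and -100 means all died.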 The source made the active and inactive calls. The calls were made as follows: active = growth percent below 10; inactive = the rest.
# Tested on: MDA-MB-468 breast
# Assay: NCI-60 one-dose screen, 48 h (100 = growth as untreated, 0 = no growth, -100 = all killed)
# Settings: 10 µM unless noted
row,Structure (SMILES),growth
1,COc1ccc(N2C(=O)c3cc(OC)c(OC)cc3NC2SCc2ccccc2)cc1 (stereo not given),108% (inactive)
2,COc1cc(-c2c3c(cn2CCN2CCCCC2)-c2oncc2CC3)cc(OC)c1OC,94.6% (inactive)
3,CN(C)CCOc1nc2ccccc2c2c1-c1ccc(Cl)cc1C2=O,-51.1% (active)
4,COc1ccc(/C=N/NC(=O)c2ccc(-n3cc(-c4ccccc4)nn3)cc2)cc1OC,101% (inactive)
5,COc1ccc(C(=O)C/C(=C\c2ccc(O)c(OC)c2)C(=O)NN)cc1,27.6% (inactive)
6,COC(=O)c1cccc([N+](=O)[O-])c1,105% (inactive)
7,O=C1Nc2ccc(Cl)cc2/C1=N/c1nc(-c2ccc(Cl)cc2)cs1,-18% (active)
8,CCOC(=O)C1=C(c2ccccc2)N=C2N(c3ccccc3)N=C(C(C)=O)N2C1c1ccc(F)cc1 (stereo not given),93.2% (inactive)
9,COc1cccc2c1-c1ccccc1C2=O,39.3% (inactive)
10,C#C[C@H]1CCCCCC1O (stereo not given in full),99.3% (inactive)
11,COC(=O)C(Sc1ccc(Cl)cc1)C1SC(=S)N(Cc2ccccc2)C1=O (stereo not given),94.7% (inactive)
12,Cc1ccc(-c2nc(C#N)c(S(=O)(=O)n3nc(-c4ccccc4)cc3N)o2)cc1,63.1% (inactive)
13,COC1CC(O)C2=C(CC3C(/C(C)=C\CC=C(C)C)CCC3(C)O2)C1=O (stereo not given),109% (inactive)
14,C=CCN1C(=O)/C(=C/C(=O)OC)S/C1=N\NC(=O)c1cc2ccc1/C=C\c1ccc(cc1)/C=C\2,76.3% (inactive)
15,C=C1C(=O)O[C@H]2[C@H]1CC/C(COC(=O)c1cccc3ccccc13)=C\CC[C@@]1(C)O[C@@H]21,-45.1% (active)
16,C=CCn1c(SCC(=O)Nc2ccc(C(=O)/C=C/c3ccc(Cl)cc3)cc2)nnc1-c1cc(OC)c(OC)c(OC)c1,79% (inactive)
17,CN1CCN(c2ccc3nc(-c4cc(C(C)(C)C)c(O)c(C(C)(C)C)c4)[nH]c3c2)CC1,65.4% (inactive)
18,CSc1nc(O)c(-c2ccccc2)c(=O)[nH]1,99.1% (inactive)
19,c1ccc2c(c1)Nc1ccncc1S2,107% (inactive)
20,O=C1Nc2cc(-c3ccc(NS(=O)(=O)c4ccccc4)cc3)ccc2/C1=C/c1ccc[nH]1,-7.8% (active)

row,Structure (SMILES),growth
1,O=C(CCCCCCN1CC(=O)N2[C@@H](c3cccc(Cl)c3)c3[nH]c4ccccc4c3C[C@H]2C1=O)NO,47.2% (inactive)
2,Nc1nc(Cl)cc(=O)n1Cc1ccccc1,97.3% (inactive)
3,CCC(C)NCC(=O)O (stereo not given),100% (inactive)
4,Cc1cc(Cl)nc(NCc2cc(Nc3ccnc4cc(Cl)ccc34)ccc2F)n1,11.4% (inactive)
5,C[C@@H]1OCC2(CCN(c3cnc(C(=O)Nc4cc(F)cc5cccnc45)cn3)CC2)[C@@H]1N,1.07% (active)
6,COc1ccc2c(c1)c(-c1nc(-c3ccc4ccccc4c3)cs1)cn2C,10.4% (inactive)
7,NC(=N\N=C/c1ccccc1[N+](=O)[O-])/C(N)=N\N=C/c1ccccc1[N+](=O)[O-],101% (inactive)
8,C=C1CC2(OC1=O)C(=O)N(CCCCCCCCCCCCN1C(=O)C3(CC(=C)C(=O)O3)c3ccccc31)c1ccccc12 (stereo not given),70.2% (inactive)
9,CC(C)[C@@H]1CC[C@@H]2[C@@H]1[C@H](OC(=O)/C=C/c1ccccc1)[C@]1(C(C)C)C[C@@H](OC(=O)CO)[C@@]2(C)O1,113% (inactive)
10,O=C(CCc1nnc(Cn2cnc3nc[nH]c3c2=O)o1)c1nc2ncccc2[nH]1,102% (inactive)
11,CCCCCC[n+]1ccc(SCC(=O)n2ccc3ccccc32)c2ccccc21,4.72% (active)
12,COc1cc(/C=C/c2cc(/C=C/c3ccc(O)c(OC)c3)n(C(=O)Nc3ccc(C)cc3)n2)ccc1O,-29.1% (active)
13,Cc1ccc(NCCN(C)C)c2c(=O)c3ccccc3sc12,26% (inactive)
14,O=C1NC(=O)C2C(=O)NC(=O)C1C21CCc2ccccc21 (stereo not given),101% (inactive)
15,O=c1[nH]c(-c2ccc(Cl)cc2)cn1-c1ccc(-n2cc(-c3ccc(Cl)cc3)[nH]c2=O)cc1,103% (inactive)
16,CC(C)(C)C1CCC(=NO)CC1 (stereo not given),94% (inactive)
17,CC/C(=N/NC(N)=O)c1ccccc1,103% (inactive)
18,Cc1cc([C@@H](C)Nc2ccccc2C(=O)O)c2nc(N3CCOCC3)cc(=O)n2c1,9.76% (active)
19,Cc1cc(=O)oc2cc(Oc3nc(-c4cccs4)cn4c(-c5cccs5)cnc34)ccc12,54.7% (inactive)
20,C=CCCCCCCCCCOC(C)=O,105% (inactive)
